{
  "source": "the supplement of paper PMC9135407",
  "tested_on": "primary human hepatic stellate cells (donor 1)",
  "assay": "scaled lipid accumulation score (0 = DMSO-like, 1 = nortriptyline-like); higher = stronger HSC inactivation (lipid re-accumulation), active = hit call of the paper",
  "settings": "48 h",
  "key": {"[1]": {"settings": "library stock concentration: 1 mM"}, "[2]": {"settings": "library stock concentration: 10 mM"}, "[3]": {"settings": "library stock concentration: 3.33 mM"}, "[4]": {"settings": "library stock concentration: 4.7 mM"}, "[5]": {"settings": "library stock concentration: 80 uM"}, "[6]": {"settings": "library stock concentration: 400 uM"}, "[7]": {"settings": "library stock concentration: 2 mM"}},
  "note": "“And” between values parts separate entries of the source, which are not always exact repeats. Identical values can stand only once. Counter-ions that a name gives are not always drawn. The campaign covered roughly 5,800 compounds. About 620 (11%) showed activity. This is one part of a sample in which actives are shown more often than they occur. Values without a mark were called inactive.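 The calls were made as follows: active = score above a cut-off or among the top three wells of a plate; in these data no inactive exceeds 0.85.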",
  "data": [
    {"compound": "O=P(O)(O)O[C@H]1[C@H](O)[C@@H](O)[C@H](OP(=O)(O)O)[C@@H](OP(=O)(O)O)[C@H]1O", "note": "[D-myo-Inositol-1,3,4-triphosphate (sodium salt)]", "values": [
      {"measurement": "scaled lipid accumulation score", "setting": "[1]", "result": "≤ 0"}
    ]},
    {"compound": "CNCCCC1c2ccccc2C=Cc2ccccc21.Cl", "note": "[Protriptyline hydrochloride]", "values": [
      {"measurement": "scaled lipid accumulation score", "result": "1.24 (active)"},
      {"measurement": "scaled lipid accumulation score", "setting": "[2]", "result": "0.911 (active)"}
    ]},
    {"compound": "CNCCCC1c2ccccc2C=Cc2ccccc21", "note": "[Protryptyline hydrochloride]", "values": [
      {"measurement": "scaled lipid accumulation score", "setting": "library stock concentration: 6.7 mM", "result": 0.698}
    ]},
    {"compound": "Nc1nc(OCC2CCCCC2)c2[nH]cnc2n1", "values": [
      {"measurement": "scaled lipid accumulation score", "setting": "[2]", "result": "≤ -0.055"}
    ]},
    {"compound": "S=P(N1CC1)(N1CC1)N1CC1", "note": "[Thiotepa]", "values": [
      {"measurement": "scaled lipid accumulation score", "setting": "[2]", "result": "≤ -0.027"},
      {"measurement": "scaled lipid accumulation score", "setting": "library stock concentration: 10.6 mM", "result": "≤ 0"}
    ]},
    {"compound": "CCCCCCCCCCCCCCCCOCC(CO)OC(C)=O", "note": "(stereo unspecified) [1-Hexadecyl-2-O-acetyl-glycerol]", "values": [
      {"measurement": "scaled lipid accumulation score", "setting": "[1]", "result": 0.035}
    ]},
    {"compound": "CC(C)N1Cc2cc(S(C)(=O)=O)ccc2N(CCN2CC=C(c3c[nH]c4cc(F)ccc34)CC2)S1(=O)=O", "values": [
      {"measurement": "scaled lipid accumulation score", "setting": "[2]", "result": 0.137}
    ]},
    {"compound": "C[C@@]1(C(=O)Nc2ccc(F)nc2)CCCN1c1nc(Nc2cc(C3CC3)n[nH]2)c2cccn2n1", "values": [
      {"measurement": "scaled lipid accumulation score", "setting": "[3]", "result": "≤ 0"},
      {"measurement": "scaled lipid accumulation score", "setting": "[2]", "result": 0.177}
    ]},
    {"compound": "CN1CCC(=C2c3ccccc3CCc3sccc32)CC1", "note": "[Pizotifen Malate]", "values": [
      {"measurement": "scaled lipid accumulation score", "setting": "[3]", "result": 0.473}
    ]},
    {"compound": "CN1CCC(=C2c3ccccc3CCc3sccc32)CC1", "note": "[Pizotifen malate]", "values": [
      {"measurement": "scaled lipid accumulation score", "result": 0.782}
    ]},
    {"compound": "CN1CCC(=C2c3ccccc3CC(=O)c3sccc32)CC1", "note": "[Ketotifen fumarate]", "values": [
      {"measurement": "scaled lipid accumulation score", "result": 0.627},
      {"measurement": "scaled lipid accumulation score", "setting": "[4]", "result": 0.276},
      {"measurement": "scaled lipid accumulation score", "setting": "[2]", "result": "0.172 and 0.737"}
    ]},
    {"compound": "CN1CCC(=C2c3ccccc3CCc3sccc32)CC1.O=C(O)/C=C\\C(=O)O", "note": "[Pizotyline]", "values": [
      {"measurement": "scaled lipid accumulation score", "setting": "[2]", "result": "1.2 (active)"}
    ]},
    {"compound": "CN1CCC(=C2c3ccccc3CC(=O)c3sccc32)CC1", "values": [
      {"measurement": "scaled lipid accumulation score", "setting": "[2]", "result": 0.593}
    ]},
    {"compound": "NC(=O)N1c2ccccc2CC(=O)c2ccccc21", "note": "[Oxcarbazepine]", "values": [
      {"measurement": "scaled lipid accumulation score", "setting": "[3]", "result": "≤ 0"},
      {"measurement": "scaled lipid accumulation score", "setting": "library stock concentration: 7.9 mM", "result": "≤ 0"},
      {"measurement": "scaled lipid accumulation score", "setting": "[2]", "result": "≤ 0 and ≤ -0.027"}
    ]},
    {"compound": "CN1CCC(=C2c3ccccc3CC(=O)c3sccc32)CC1.O=C(O)/C=C/C(=O)O", "note": "[Ketotifen fumarate]", "values": [
      {"measurement": "scaled lipid accumulation score", "setting": "[2]", "result": "0.913 (active)"}
    ]},
    {"compound": "NC(=O)N1c2ccccc2CC(=O)c2ccccc21", "note": "[Trileptal]", "values": [
      {"measurement": "scaled lipid accumulation score", "setting": "[2]", "result": "≤ 0"}
    ]},
    {"compound": "CN1CCC(=C2c3ccccc3CCc3sccc32)CC1.O=C(O)CC(O)C(=O)O", "note": "[Pizotifen Malate]", "values": [
      {"measurement": "scaled lipid accumulation score", "setting": "[2]", "result": "1.32 (active)"}
    ]},
    {"compound": "CN1CCC(=C2c3ccccc3CC(=O)c3sccc32)CC1", "note": "[Ketotifen Fumarate]", "values": [
      {"measurement": "scaled lipid accumulation score", "setting": "[3]", "result": "≤ 0"},
      {"measurement": "scaled lipid accumulation score", "setting": "[2]", "result": 0.576}
    ]},
    {"compound": "CN1CCC(=C2c3ccccc3CCc3sccc32)CC1", "note": "[Pizotyline malate]", "values": [
      {"measurement": "scaled lipid accumulation score", "setting": "[4]", "result": 0.792}
    ]},
    {"compound": "C[C@@]12C[C@@]3(O)O[C@@H](O1)[C@]1(COC(=O)c4ccccc4)[C@H]3C[C@@]12O[C@@H]1O[C@H](CO)[C@@H](O)[C@H](O)[C@H]1O", "note": "[Paeoniflorin]", "values": [
      {"measurement": "scaled lipid accumulation score", "setting": "[3]", "result": "≤ 0"},
      {"measurement": "scaled lipid accumulation score", "setting": "[2]", "result": "≤ 0"}
    ]},
    {"compound": "COCc1c(C(C)C)nc(C(C)C)c(/C=C/[C@@H](O)C[C@@H](O)CC(=O)O)c1-c1ccc(F)cc1", "values": [
      {"measurement": "scaled lipid accumulation score", "setting": "[2]", "result": 0.271}
    ]},
    {"compound": "COCc1c(C(C)C)nc(C(C)C)c(/C=C/[C@@H](O)C[C@@H](O)CC(=O)O)c1-c1ccc(F)cc1", "note": "[Cerivastatin]", "values": [
      {"measurement": "scaled lipid accumulation score", "setting": "library stock concentration: 4.4 mM", "result": 0.228}
    ]},
    {"compound": "CCCOc1ccc(Br)cc1-c1cc(-c2ccc(Cl)cc2)[nH]c1-c1ccncc1", "values": [
      {"measurement": "scaled lipid accumulation score", "setting": "[2]", "result": 0.006}
    ]},
    {"compound": "O=C1NC(=O)c2cc(Nc3ccccc3)c(Nc3ccccc3)cc21", "values": [
      {"measurement": "scaled lipid accumulation score", "setting": "[2]", "result": "0.353 and 0.003"}
    ]},
    {"compound": "Cc1cccc(-c2nn3c(c2-c2ccnc4ccc(C(N)=O)cc24)CCC3)n1", "values": [
      {"measurement": "scaled lipid accumulation score", "setting": "[3]", "result": 0.006},
      {"measurement": "scaled lipid accumulation score", "setting": "[2]", "result": "≤ 0"}
    ]},
    {"compound": "O=C(O)CCC/C=C\\C[C@@H]1C(=O)C[C@@H](O)[C@@H]1/C=C/[C@@H](O)CC1CCCCC1", "note": "[8-iso-16-cyclohexyl-tetranor Prostaglandin E2]", "values": [
      {"measurement": "scaled lipid accumulation score", "setting": "[1]", "result": "≤ 0"}
    ]},
    {"compound": "O=C(c1cc(Cc2n[nH]c(=O)c3ccccc23)ccc1F)N1CCN(C(=O)C2CC2)CC1", "values": [
      {"measurement": "scaled lipid accumulation score", "setting": "[3]", "result": "≤ 0"},
      {"measurement": "scaled lipid accumulation score", "setting": "[2]", "result": "≤ 0"}
    ]},
    {"compound": "CN1CCCC(n2nc(Cc3ccc(Cl)cc3)c3ccccc3c2=O)CC1", "note": "(stereo unspecified)", "values": [
      {"measurement": "scaled lipid accumulation score", "setting": "[2]", "result": "1.21 (active)"}
    ]},
    {"compound": "CN1CCCC(n2nc(Cc3ccc(Cl)cc3)c3ccccc3c2=O)CC1.Cl", "note": "(stereo unspecified) [Azelastine HCl]", "values": [
      {"measurement": "scaled lipid accumulation score", "setting": "[2]", "result": "1.09 (active)"}
    ]},
    {"compound": "CN1CCCC(n2nc(Cc3ccc(Cl)cc3)c3ccccc3c2=O)CC1.Cl", "note": "(stereo unspecified) [Azelastine hydrochloride]", "values": [
      {"measurement": "scaled lipid accumulation score", "setting": "library stock concentration: 4.8 mM", "result": "0.978 (active)"},
      {"measurement": "scaled lipid accumulation score", "setting": "[2]", "result": "0.992 (active)"}
    ]},
    {"compound": "CN1CCCC(n2nc(Cc3ccc(Cl)cc3)c3ccccc3c2=O)CC1", "note": "(stereo unspecified) [Azelastine HCl]", "values": [
      {"measurement": "scaled lipid accumulation score", "setting": "[3]", "result": 0.604}
    ]},
    {"compound": "COC1CCN(C(=O)c2cc(Cc3n[nH]c(=O)c4ccccc34)ccc2F)CC1", "values": [
      {"measurement": "scaled lipid accumulation score", "setting": "[3]", "result": "≤ 0"},
      {"measurement": "scaled lipid accumulation score", "setting": "[2]", "result": "≤ -0.001"}
    ]},
    {"compound": "O=C(c1cc(Cc2n[nH]c(=O)c3ccccc23)ccc1F)N1CCN(C(=O)C2CC2)CC1", "note": "[Olaparib]", "values": [
      {"measurement": "scaled lipid accumulation score", "setting": "[5]", "result": "≤ -0.0005"},
      {"measurement": "scaled lipid accumulation score", "setting": "[6]", "result": "≤ -0.0045"},
      {"measurement": "scaled lipid accumulation score", "setting": "[7]", "result": "≤ -0.0045"},
      {"measurement": "scaled lipid accumulation score", "setting": "[2]", "result": "≤ -0.0045"}
    ]},
    {"compound": "NC(C(=O)O)c1ccc(C(=O)O)c(C(=O)O)c1", "note": "(racemic)", "values": [
      {"measurement": "scaled lipid accumulation score", "setting": "[2]", "result": "≤ -0.006"}
    ]},
    {"compound": "C[C@@H]1CN(c2c(F)c(F)c3c(=O)c(C(=O)O)cn(C4CC4)c3c2F)C[C@H](C)N1", "values": [
      {"measurement": "scaled lipid accumulation score", "setting": "[2]", "result": "≤ 0"}
    ]},
    {"compound": "N=C(NO)NCC[C@H](N)C(=O)O", "values": [
      {"measurement": "scaled lipid accumulation score", "setting": "[1]", "result": "≤ 0"}
    ]},
    {"compound": "CC(=O)Oc1cccc(O)c1", "note": "[Resorcinol monoacetate]", "values": [
      {"measurement": "scaled lipid accumulation score", "setting": "[2]", "result": 0.063},
      {"measurement": "scaled lipid accumulation score", "setting": "library stock concentration: 13.1 mM", "result": "≤ 0"}
    ]},
    {"compound": "CCCCCCCC/C=C\\C/C=C\\C/C=C\\CCCC(=O)NCCO", "note": "[5(Z),8(Z),11(Z)-Eicosatrienoic Acid Ethanolamide]", "values": [
      {"measurement": "scaled lipid accumulation score", "setting": "[1]", "result": 0.015}
    ]},
    {"compound": "CCCCCCCC/C=C\\C/C=C\\C/C=C\\CCCC(=O)NCCO", "note": "[Mead ethanolamide]", "values": [
      {"measurement": "scaled lipid accumulation score", "setting": "[1]", "result": 0.017}
    ]},
    {"compound": "CCCCCCCCCCCCCCCC(=O)O[C@H](CC(=O)O)C[N+](C)(C)C", "values": [
      {"measurement": "scaled lipid accumulation score", "setting": "[2]", "result": 0.027}
    ]},
    {"compound": "CCCOc1ccc(C=C2SC(=O)NC2=O)cc1", "values": [
      {"measurement": "scaled lipid accumulation score", "setting": "[5]", "result": "≤ -0.001"},
      {"measurement": "scaled lipid accumulation score", "setting": "[6]", "result": "≤ -0.001"},
      {"measurement": "scaled lipid accumulation score", "setting": "[7]", "result": "≤ -0.001"},
      {"measurement": "scaled lipid accumulation score", "setting": "[2]", "result": "≤ -0.001"}
    ]}
  ]
}
